# Experimental data: PubChem BioAssay
# Assay: probe aNOTCH3 binding on compound microarray – biochemical, small-molecule microarray, 635/667 nm fluorescence, primary screen (AID 1120);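 note: probe is a biotin-tagged antibody raised against NOTCH3 rather than NOTCH3 protein; score merges spot fluorescence near 667 nm with spot signal to noise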
# Settings: higher = more signal
row,Structure (SMILES),composite z-score
1,Cc1ccc(S[C@]2(C(=O)NCCCN(C)C)CC(=O)N(C3CCCCC3)[C@@H]2c2ccc(CO)cc2I)cc1,0.0836
2,O=C1C2C=CC(C(O)C#Cc3ccccc3)N(Nc3ccccc3)C2C(=O)N1c1ccccc1 (stereo unspecified),-0.0077
3,O=C1NC(=O)C2C1C=CC(C(O)C=Cc1ccc([N+](=O)[O-])cc1)N2Nc1ccccn1 (stereo unspecified),0.0104
4,Cc1ccc(S(=O)(=O)N[C@H]2COC(=O)CC=C[C@H](C)COC(=O)N[C@@H](C)C(=O)CC=C[C@@H]2C)cc1,-0.178
5,Cc1ccc(N2C(=O)c3ccccc3[C@](C)(C(=O)NCC(C)C)[C@@H]2c2ccc(CO)cc2)nc1,-0.278
6,O=C1C2C=CC(C(O)c3ccccc3)N(n3cnnc3)C2C(=O)N1Cc1ccccc1 (stereo unspecified),0.0562
7,COc1cc([C@@H]2N[C@H](C(=O)O)Cc3c2[nH]c2ccccc32)cc(OC)c1OC,0.059
8,C=CCNC(=O)[C@H]1[C@@H]2C(=O)O[C@@H](c3ccccc3)[C@@H](c3ccccc3)N2[C@@H](c2ccc(O)cc2)[C@]12C(=O)Nc1ccc(C#CCNC(N)=O)cc12,-0.174
9,CCC#CCN(Cc1ccccc1Br)[C@H](/C=C/c1ccccc1)[C@@H](O)Cc1ccccc1,-0.132
10,CCCC=C(CCC)[C@@H](NC(=O)c1ccccc1)c1ccccc1,0.0191
11,CO[C@H]1O[C@H](CO)[C@@H](OC(=O)CCc2ccccc2)[C@@H]2OC(=O)[C@H](Cc3cccc(Br)c3)C/C=C/C[C@@H](Cc3cccc(Br)c3)C(=O)O[C@@H]12,-0.15
12,C=CCC(OC(C)=O)[C@@H]1[C@@H](N(Cc2cccc3ccccc23)C(=O)c2ccc(C)cc2)c2cc(OCCCO)ccc2N1C(=O)c1ccc(-c2ccccc2)cc1 (stereo partly specified),0.102
13,Cc1ccc(N2C(=O)c3ccccc3[C@](C)(C(=O)O)[C@@H]2c2ccc(CO)cc2)nc1,-0.414
14,C[C@@H]1CC[C@H]2C(=O)N3[C@@H](CC[C@@H](C)[C@@H]3c3cccc(N4CCOCC4)c3)C(=O)N2[C@H]1c1cccc(N2CCOCC2)c1,-0.344
15,Cc1ccc(S[C@]2(C(=O)NCCN3CCOCC3)CC(=O)N(C3Cc4ccccc4C3)[C@@H]2c2ccc(CO)cc2I)cc1,-0.0903
16,N#Cc1ccc(NN2C(C(O)c3ccc(I)cc3)C=CC3C(=O)N(c4ccccc4)C(=O)C32)cc1 (stereo unspecified),0.212
17,CCOC(=O)[C@H]1C/C=C/C[C@H](C(=O)OCC)C(=O)O[C@H]2[C@@H](OC)O[C@H](CO)[C@@H](OC(=O)Nc3ccc(Br)cc3)[C@@H]2OC1=O,-0.122
18,C[C@@H]1C=CCC(=O)OC[C@H]2O[C@@H](C=C[C@@H]2O)[C@H](C)C=CCC(=O)OC[C@H]2O[C@H]1C=C[C@@H]2O,0.716

row,Structure (SMILES),composite z-score
1,CO[C@@H]1COC(=O)[C@H](C)NC(=O)CC=C[C@@H](C)[C@H](NS(=O)(=O)c2ccc(C)cc2)COC(=O)CC=C[C@@H]1C,0.0066
2,C=C(CCCC)/C(=C/C[C@@H](OC(=O)c1ccncc1)c1cccc(OCCO)c1)c1cc(C(=O)OC)ccc1OC,0.0893
3,[N-]=[N+]=NCc1ccccc1C[C@]1(C(N)=O)N=C(c2ccc(OCCCO)cc2)O[C@H]1c1ccccc1CN=[N+]=[N-],0.0254
4,CCCCO[C@H]1C[C@H]2C(Br)=C[C@@]1(CO)C(=O)[C@]21CO1,-0.0647
5,CC(C)N1CC=CC23O[C@@H]4/C=C\CCCOC(=O)C4[C@H]2C(=O)N(CCCCCO)[C@@H]3C1=O (stereo partly specified),-0.448
6,CO[C@@H]1COC(=O)[C@H](C)NC(=O)CC=C[C@@H](C)[C@H](OC)COC(=O)[C@H](C)NC(=O)CC=C[C@H]1C,-0.226
7,CCOC(=O)C[C@H]1[C@H](OC(=O)Cc2ccc3c(c2)OCO3)[C@@H](NC(=O)c2ccc3ccccc3c2)c2cc(OCCCO)ccc2N1C(=O)Cc1ccc(OC)cc1,0.0284
8,CCCN1C(=O)[C@@]2(CCS(=O)(=O)c3ccccc3)N=C(c3ccc(OCCCO)cc3)O[C@H]2c2ccccc21,0.0833
9,CCCC[C@@H]1C[C@H]1[C@@H](NC(=O)c1cccs1)c1ccc(Cl)cc1,-0.201
10,C[C@H]1COC(=O)[C@@H]2CCCN2C(=O)[C@@H](C)COC(=O)[C@@H]2CCCN2C1=O,-0.241
11,[N-]=[N+]=NCc1ccccc1C[C@@]1(C(=O)O)N=C(c2ccc(OCCCO)cc2)O[C@@H]1c1ccccc1N=[N+]=[N-],0.328
12,O=C1C2C=CC(C(O)C(c3ccccc3)c3ccccc3)N(Nc3ccc([N+](=O)[O-])cc3)C2C(=O)N1c1ccccc1 (stereo unspecified),0.272
13,CO[C@H]1COC(=O)[C@H](CCSC)NC(=O)CC=C[C@@H](C)COC(=O)[C@@H](OCc2ccccc2)C=C[C@@H]1C,-0.0914
14,CCC(=O)[C@]12O[C@@]3([C@@H]4C(=O)OCC[C@@H]41)N(Cc1ccccc1)C(C)=C(C(=O)OC)[C@@H](c1ccccc1)N3C2=O,-0.207
15,COC(=O)[C@@]1(Cc2ccc(OC)cc2)[C@H]2c3cc(C(=O)N(C)C)n(CCc4ccc(OC)c(Br)c4)c3C[C@H]2CN1C(=O)c1ccccc1,0.831
16,C#CCCCON=C1C[C@@H](O)[C@@H](O)[C@@H]2[C@@H]3C(=O)N(Cc4ccc5c(c4)OCO5)C(=O)[C@@H]3CC[C@H]12,0.116
17,COC(=O)c1c(CC[C@@H](CO)NC(=O)N[C@H](Cn2cc(-c3cncn3C)nn2)C(C)C)oc(C(C)=O)c1C(=O)OC,-0.0647
18,CCOC(=O)C1=CC[C@@H](c2ccc(-c3ccc(OCc4ccccc4)cc3)c(OC)c2)N(S(=O)(=O)c2ccc(C)cc2)[C@H]1c1ccccc1,0.349
